Each structure is given as a SMILES string. Unmarked numbers belong to inactive results. Results filed as inconclusive are left out. Where a call stands in place of a potency, no number is given. Activity calls are given as the source filed them. The call rests on the fitted dose curve.

One experiment in a line: qHTS assay to identify small molecule agonists of the sonic hedgehog signaling (Shh) pathway (AID 1259368).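 Further: NIH/3T3-derived 3T3Gli1-Luc cells carrying a stable Gli1-driven firefly luciferase reporter; nearly all actives have a fitted effect of over 15% in size.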 The following applies: NIH/3T3 Gli1-Luc reporter, luciferase, 24 h, hits give high values; series mostly up to 92.4 µM. The method, boiled down: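 A Gli1 transcriptional response element controlled firefly luciferase in 3T3Gli1-Luc cells. Compounds and a positive control were added 4 hr after plating, and cells were incubated a further 24 hr at 37 C before luminescence detection.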
For orientation: In qHTS, concentration-response curves come from the screen itself.
For `CCCCCCCCCCCCCCCC(=O)OC`, the activity change is 0.811% [at 18.9 µM].
Take `N[C@H]1C(O)O[C@H](CO)[C@@H](O)[C@@H]1O` (stereo partly specified): the call was inactive.
Still for that read-out and setting: then `C=C(C)C(=O)OCCOC1CC2CC1C1C=CCC21` (stereo unspecified), with “inactive”; and `C=COCCCCO`, with “inactive”; and `COC(=O)c1ccc(C(=O)O)cc1`, with “inactive”.
Same read-out and setting: under `COC(=O)c1cc(Cl)c(NC(C)=O)cc1OC` stands “inactive”; under `COC(=O)/C=C(\C)CCC=C(C)C`, “inactive”; under `CCO[Si](CC(C)C)(OCC)OCC`, “inactive”.
Still for that read-out and setting: then `CC(C)C(C)C`, with “inactive”; and `CC1(C)S[C@@H]2[C@H](NC(=O)Cc3ccccc3)C(=O)N2[C@H]1C(=O)O` (tested in a mixture with another compound), with “inactive”.
As for `CCOC(=O)CN1CCCC1=O`, the result was inactive.
Take `CC[N+](C)(CC)CC`: the compound was called inactive.
The same measure, in the same setting: then `BrCCOc1ccccc1`, with “inactive”; and `CCCCC(CC)COC(=O)CC#N` (stereo unspecified), with “inactive”; and `Cc1ccc2cccnc2c1`, with “inactive”.
For `CCCCCCCCCCCCCCCCN(C)C`, the activity change is -0.702% [at 8.39 µM].
For `O=S(=O)(O)c1cc(I)c(O)c2ncccc12`, the result was inactive.
Regarding `CCC(C)c1nccnc1OC` (stereo unspecified), the result was inactive.
Regarding `CCCCC(O)/C=C(C)/C=C/C=C/C(=O)N1CCCC1=O` (stereo unspecified), the compound was classed as inactive.
Same read-out and setting: under `Clc1cc(Cl)c(Cl)c(Cl)c1Cl` stands “inactive”; under `CC(C)OCCO`, “inactive”; under `COc1ccc(Cl)cc1C`, “inactive”.
The same measure, in the same setting: under `O=Cc1ccccc1S(=O)(=O)O` stands “inactive”; under `O=c1[nH]c(=O)c2cn[nH]c2[nH]1`, “inactive”; under `CC(C)(C)c1ccc(C(=O)CCCCl)cc1`, “inactive”.
`O=C(O)Cc1c(Cl)ccc(Cl)c1Cl`: the compound was classed as inactive.
The same measure, in the same setting: then `CC(C)(C)NCC(O)COc1cccc2c1CCC(=O)N2` (stereo unspecified), with “inactive”; and `CCC(C)(C)C`, with “inactive”; and `C=CCON/C(CCC)=C1\C(=O)CC(C)(C)C(C(=O)OC)=C1O`, with “inactive”.
Still for that read-out and setting: then `C/C=C/C(=O)CCCC`, with “inactive”; and `CN1CCN(C(=O)C2CCCCC2)CC1`, with “inactive”.
The same measure, in the same setting: under `CCCOc1ccc(C(=O)OCCN(CC)CC)cc1N` stands “inactive”; under `Cc1nnc(C(=O)NC(C)(C)c2nc(C(=O)NCc3ccc(F)cc3)c(O)c(=O)n2C)o1`, “inactive”.
For `COc1cc2nc(N3CCN(C(=O)C4CCCO4)CC3)nc(N)c2cc1OC` (stereo unspecified), the call was inactive.
Same read-out and setting: under `CC(=O)SCC(CC(=O)c1ccc(C)cc1)C(=O)O` (stereo unspecified) stands “inactive”; under `CCc1ncc(C)[nH]1`, “inactive”.
Still for that read-out and setting: then `CCN(CC)CC(=O)Oc1ccc(NC(C)=O)cc1`, with “inactive”.
On the same count and under the same terms, under `CCN1CCN(C(=O)N[C@@H](C(=O)N[C@@H]2C(=O)N3[C@@H]2SC(C)(C)[C@H]3C(=O)O)c2ccccc2)C(=O)C1=O` stands “inactive”.

Another experiment is described as follows: qHTS assay to identify small molecule antagonists of the sonic hedgehog signaling (Shh) pathway (AID 1259369). Further: nearly all actives have a fitted effect of over 45% in size. The following applies: NIH/3T3 Gli1-Luc reporter, Shh antagonist, luminescence 24 h; series mostly up to 92.4 µM. In outline: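 For antagonist detection, the reporter line received test compounds together with conditioned medium, incubated 24hr at 37 C, 5% CO2, then luminescence was recorded following 30min room-temperature luciferase reagent incubation.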
As for `CCCCCCCCCCCCCCCC(=O)OC`, the activity change, negative = inhibition was 21.4% [at 19 µM].
On to `N[C@H]1C(O)O[C@H](CO)[C@@H](O)[C@@H]1O` (stereo partly specified), for which the Potency result was “inactive”.
Still for that read-out and setting: then `C=C(C)C(=O)OCCOC1CC2CC1C1C=CCC21` (stereo unspecified), with “inactive”; and `C=COCCCCO`, with “inactive”; and `COC(=O)c1ccc(C(=O)O)cc1`, with “inactive”.
The same measure, in the same setting: under `COC(=O)c1cc(Cl)c(NC(C)=O)cc1OC` stands “inactive”; under `COC(=O)/C=C(\C)CCC=C(C)C`, “inactive”; under `CCO[Si](CC(C)C)(OCC)OCC`, “inactive”.
Same read-out and setting: then `CC(C)C(C)C`, with “inactive”; and `CC1(C)S[C@@H]2[C@H](NC(=O)Cc3ccccc3)C(=O)N2[C@H]1C(=O)O` (tested in a mixture with another compound), with “inactive”.
For `CCOC(=O)CN1CCCC1=O`, the Potency result was “inactive”.
The same measure, in the same setting: then `CC[N+](C)(CC)CC`, with “inactive”.
The same measure, in the same setting: under `BrCCOc1ccccc1` stands “inactive”.
On the same count and under the same terms, then `CCCCC(CC)COC(=O)CC#N` (stereo unspecified), with “inactive”.
`Cc1ccc2cccnc2c1`: the Potency result is “inactive”.
For the compound `CCCCCCCCCCCCCCCCN(C)C`, the activity change, negative = inhibition is -28.7% [at 8.39 µM].
With `O=S(=O)(O)c1cc(I)c(O)c2ncccc12`, the Potency entry was “inactive”.
Same read-out and setting: then `CCC(C)c1nccnc1OC` (stereo unspecified), with “inactive”; and `CCCCC(O)/C=C(C)/C=C/C=C/C(=O)N1CCCC1=O` (stereo unspecified), with “inactive”.
The same measure, in the same setting: then `Clc1cc(Cl)c(Cl)c(Cl)c1Cl`, with “inactive”.
Same read-out and setting: under `CC(C)OCCO` stands “inactive”.
Regarding `COc1ccc(Cl)cc1C`, the Potency result was “inactive”.
The same measure, in the same setting: under `O=Cc1ccccc1S(=O)(=O)O` stands “inactive”; under `O=c1[nH]c(=O)c2cn[nH]c2[nH]1`, “inactive”; under `CC(C)(C)c1ccc(C(=O)CCCCl)cc1`, “inactive”.
The same measure, in the same setting: then `O=C(O)Cc1c(Cl)ccc(Cl)c1Cl`, with “inactive”.
Same read-out and setting: under `CC(C)(C)NCC(O)COc1cccc2c1CCC(=O)N2` (stereo unspecified) stands “inactive”.
Consider `CCC(C)(C)C`, for which the Potency entry is “inactive”.
On the same count and under the same terms, under `C=CCON/C(CCC)=C1\C(=O)CC(C)(C)C(C(=O)OC)=C1O` stands “inactive”; under `C/C=C/C(=O)CCCC`, “inactive”.
The same measure, in the same setting: then `CN1CCN(C(=O)C2CCCCC2)CC1`, with “inactive”.
The same measure, in the same setting: then `CCCOc1ccc(C(=O)OCCN(CC)CC)cc1N`, with “inactive”; and `Cc1nnc(C(=O)NC(C)(C)c2nc(C(=O)NCc3ccc(F)cc3)c(O)c(=O)n2C)o1`, with “inactive”.
Regarding `COc1cc2nc(N3CCN(C(=O)C4CCCO4)CC3)nc(N)c2cc1OC` (stereo unspecified), the Potency result is “inactive”.
Same read-out and setting: under `CC(=O)SCC(CC(=O)c1ccc(C)cc1)C(=O)O` (stereo unspecified) stands “inactive”; under `CCc1ncc(C)[nH]1`, “inactive”.
Same read-out and setting: then `CCN(CC)CC(=O)Oc1ccc(NC(C)=O)cc1`, with “inactive”; and `CCN1CCN(C(=O)N[C@@H](C(=O)N[C@@H]2C(=O)N3[C@@H]2SC(C)(C)[C@H]3C(=O)O)c2ccccc2)C(=O)C1=O`, with “inactive”.

These data come from PubChem BioAssay (Tox21).
